# Laboratory results: the supplement of paper PMC12669032
# A number with no mark means an inactive call.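 The calls were made as follows: active = AUC reduced over 20% with Padj below 0.05 in at least 2 of 3 replicates; inactive = otherwise.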
# Key:
# [1] = system: Roseburia intestinalis; assay: growth AUC relative to DMSO control (median of replicates) (fraction); higher = more growth (less inhibition), active = hit call of the paper; settings: 20 µM; 24 h
# Summary of the method: (§1)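 In round-bottom 96-well plates sealed with pierced gas-permeable seals, gut bacterial monocultures in mGAM were grown anaerobically at 37 °C from OD600 0.05 with 20 µM compound (1% DMSO). OD600 readings were taken hourly for 24 h, and the minimum OD was set to 0. Area under the growth curve was then normalised to the plate median of solvent-only wells, or to row and column medians on the industrial chemical plate. The value given is the median of three biological replicates grown on separate days.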
# [2] = system: Streptococcus salivarius; assay: as above; settings: 20 µM; 24 h
# Summary of the method: as §1
SMILES,growth AUC [1],growth AUC [2]
CCCCCC(C)OC(=O)COc1ccc(Cl)c2cccnc12 (stereo not given),0.931,0.877
CS(=O)(=O)c1ccc(C(=O)O)c(N)c1,1.07,1.03
CCCCOCN(C(=O)CS(=O)(=O)[O-])c1c(CC)cccc1CC.[Na+],0.935,0.97
CN(C)C(=O)SCCCCOc1ccccc1,0.998,0.99
CCc1nc2ncnn2c(N)c1CCCC(=O)O.Cl,0.991,1.01
CCNc1nc(NC(C)CC)nc(OC)n1 (stereo not given),1.07,1.02
CNC(=O)Nc1nc2ccccc2s1,0.983,0.965
COC(=O)C(C)Oc1ccc(Oc2ncc(C(F)(F)F)cc2Cl)cc1 (stereo not given),1.01,0.954
CCc1cccc(C)c1NC(=O)CS(=O)(=O)[O-].[Na+],1,1.01
CCNC(=O)[C@@H](C)OC(=O)Nc1ccccc1,1.14,1.02
C=CCOC(Cn1ccnc1)c1ccc(Cl)cc1Cl (stereo not given),0.767 (active),0.915
CN(C)C(=O)Nc1ccc(Oc2ccc(Cl)cc2)cc1,0.874,0.94
O=C(O)CNC(=O)c1cnccc1C(F)(F)F,1.03,1
O=c1oc(-c2ccccc2)nc2ccccc12,0.979,0.981
O=[N+](Nc1ccccc1)c1ccccc1,0.944,1.06
CCNc1nc(NCC)nc(OC)n1,0.993,1.01
CCC(C)Nc1nc(N)nc(Cl)n1 (stereo not given),0.998,0.987
CC(C)N(C(=O)CS(=O)(=O)[O-])c1ccc(F)cc1.[Na+],1.03,0.973
COc1ccc(Cl)c(Cl)c1Cl,0.999,1.06
COc1cc(OC)nc(NC(=O)NS(=O)(=O)Nc2ccccc2C(=O)N(C)C)n1,0.981,0.99

SMILES,growth AUC [1],growth AUC [2]
CCc1cccc(C)c1N(C(=O)C(=O)O)C(C)COC (stereo not given),0.982,1
CCOC(=O)C1=NOC(c2ccccc2)(c2ccccc2)C1,1.01,0.959
Cc1[nH]oc(=O)c1N=Nc1ccccc1Cl,0.938,0.982
CCc1ccc(O)cc1,0.919,0.946
CCCN(CCOc1c(Cl)cc(Cl)cc1Cl)C(=O)NC=O,0.979,0.993
Clc1ccc(C(c2ccccc2Cl)C(Cl)Cl)cc1 (stereo not given),0.911,0.966
CCOc1ccc(C2(C(=O)OC(C#N)c3cccc(Oc4ccccc4)c3)CC2(Cl)Cl)cc1 (stereo not given),0.951,0.891
CC1=C(C(=O)Nc2ccccc2)CCCO1,0.996,1.03
O=C(O)C1(C(=O)Nc2ccc(Cl)cc2Cl)CC1,1.02,1.01
O.O.O=[N+]([O-])c1ccc([O-])cc1.[Na+],0.999,1.05
COc1cc(OC)nc(NC(=O)NS(=O)(=O)Nc2ccccc2C(=O)C2CC2)n1,1.1,0.955
CC(C)OC(=O)c1cc(C(=O)OC(C)C)cc([N+](=O)[O-])c1,0.974,0.992
O=[N+]([O-])c1ccc(Oc2c(Cl)cc(Cl)cc2Cl)cc1,1.02,1.03
CC(C)(SC(=O)N1CCCCC1)c1ccccc1,1.05,0.98
CCCCCCCCSCCO,0.944,0.959
Br[C@@H]1CC[C@@H](Br)[C@@H](Br)CC[C@H](Br)[C@H](Br)CC[C@H]1Br,1.43,0.898
CCc1cccc(CC)c1N(COC)C(=O)C(=O)O,1,1.02
CCCCCCC(C)OC(=O)C(C)Oc1ccc(Cl)cc1C (stereo not given),0.986,0.973
CC(C)N(C(=O)CS(=O)CC(=O)O)c1ccc(F)cc1 (stereo not given),1.03,0.948
CCNc1nc(NC(C)(C)C)[nH]c(=O)n1,1.03,1.03
